Drawing on PubChem BioAssay (Tox21), this text covers Potency for 40 compounds.

Each structure is given as a SMILES string. Inconclusive results are not listed. Entries that show only a call come without a potency. Activity calls are given as the source filed them. Calls come from the whole dose curve; as a rule, active = well fitted cell-killing curve with a large enough effect in the repeat runs (not every such curve was filed as active); inconclusive = weak or mixed curves, or effect the other way; inactive = no such curve, though single readings can be large or run the other way.
Potency is the fitted concentration of half-maximal effect.

The test is described as follows: qHTS assay to identify small molecule antagonists of the farnesoid-X-receptor (FXR) signaling pathway - cell viability counter screen (AID 743221). Note: nearly all actives have a fitted effect of over 50% in size. The note with it: FXR-bla HEK293T viability, CellTiter-Glo luminescence, 16 h; series mostly up to 62.6 µM. An excerpt: National Center for Advancing Translational Sciences [NCATS]
NIH Chemical Genomics Center [NCGC]
U.S. Environmental Protection Agency [EPA]
National Institutes of Environmental Health Sciences [NIEHS]
National Toxicology Program [NTP]
U.S. Food and Drug Administration [FDA]
The farnesoid-X-receptor (FXR), a nuclear hormone receptor, is highly expressed in liver, intestine, kidney and adrenal cortex. Natural ligands of FXR are the bile acids (Cholic acid, Chenodeoxy cholic acid etc). FXR is an important regulator of diverse metabolic pathways, including the bile acid homeostasis, lipid and glucose metabolisms. FXR regulates the expression of target genes by binding either as a monomer or as a heterodimer with the retinoid X receptor (RXR). Numerous studies have reported that FXR exerts protective function during cholestasis, diabetes, liver regeneration, and cancer. To identify compounds that inhibit FXR signaling, GeneBLAzer FXR-UAS-bla HEK 293T cell line (Invitrogen, Carlsbad, CA) containing a beta-lactamase reporter gene under the control of a UAS response element was used to screen the Tox21 10K compound library. The cytotoxicity of the Tox21 compound library against the FXR-bla cell line was tested in parallel by measuring the cell viability using CellTiter-Glo assay in the same wells.
Tox21 Assay Protocol Summary:
FXR-bla cells were dispensed at 5000 cells/5uL/well in 1536-well black wall/clear bottom plates using a Multidrop Combi (Thermo Fisher Scientific, Waltham, MA) dispenser. After the assay plates were incubated at 37 C and 5% CO2 for 5 h, 23 nL of compounds dissolved in DMSO, positive controls or DMSO only was transferred to the assay plate by a Pintool station (Kalypsys, San Diego, CA), followed by addition of 1 uL Chenodeoxycholic acid (50 uM, final concentration in the wells). The assay plates were incubated at 37C for 16 h. After 1 uL of LiveBLAzerTM B/G FRET substrate was added using a Bioraptr Flying Reagent Dispenser (FRD) workstation (Beckman Coulter, Indianapolis, IN), the plates were incubated at room temperature for 2 h, and fluorescence intensity was measured by an Envision plate reader (PerkinElmer, Shelton, CT). For cell viability readout that measures cytotoxicity, 4uL/well of CellTiter-Glo reagent was added into the assay plates using a Bioraptr FRD. After 30 min incubation at room temperature, the luminescence intensity in the plates was measured using a ViewLux plate reader (PerkinElmer).
With `Brc1cc(Br)c(Oc2cc(Br)c(Br)cc2Br)cc1Br`, the Potency result is “inactive”.

Take `O=c1[nH]c2ccc(Cl)cc2o1`: the Potency entry was “inactive”.

In the case of `C=CC(C)(CCC=C(C)C)OC(=O)CC(C)C` (stereo not given), the Potency result is “inactive”.

Regarding `Cc1cccc(O)c1N`, the Potency result is “inactive”.

With `CC(C)(O)c1ccc(CNC(=O)c2cccnc2Oc2ccc3nonc3c2)cc1`, the Potency result was “inactive”.

Regarding `CC(=O)Oc1ccc([N+](=O)[O-])cc1CCl`, the Potency entry was “inactive”.

On to `N#CCCN(CCO)CCO`, for which the Potency entry is “inactive”.

Consider `CN(C(=O)CN(CCO)CC(=O)N(C)C(C)(C)Cc1ccccc1)C(C)(C)Cc1ccccc1`, for which the Potency entry is “inactive”.

As for `CCOC(=O)C1=C(C)NC(C)=C(C(=O)OC)C1c1cccc(Cl)c1Cl` (stereo not given), the Potency result was “inactive”.

For the compound `N#[N+]c1ccc2c(S(=O)(=O)[O-])cccc2c1O`, the Potency result was “inactive”.

For `CCC(C)(C)OC`, the Potency entry was “inactive”.

For the compound `CCCCCC[C@@H](O)C/C=C\CCCCCCCC(=O)OCC(O)CO` (stereo not given in full), the Potency result was “inactive”.

As to `CCOC(=O)c1ccc(I)cc1`, the Potency result is “inactive”.

As to `CCCCN(CCN(CCCC)C(=O)N1CCOCC1)C(=O)N1CCOCC1`, the Potency result is “inactive”.

In the case of `O=C(Nc1cccc2c(=O)cc(-c3nn[nH]n3)oc12)c1ccc(OCCCCc2ccccc2)cc1`, the Potency result was “inactive”.

Take `Cc1cccc(N(C)C(=S)Oc2ccc3c(c2)CCC3)c1`: the Potency result is “inactive”.

As for `CCC(=O)C1CC(C(C)C)CC=C1C` (stereo not given), the Potency result was “inactive”.

In the case of `CCC(=O)OC`, the Potency entry is “inactive”.

Turning to `CC(CCC(=O)O)C(=O)O` (stereo not given), the Potency result is “inactive”.

Turning to `O=C1c2ccccc2C(=O)C1c1ccc(Br)cc1`, the Potency result is “inactive”.

As for `Nc1cccc2c1CN(C1CCC(=O)NC1=O)C2=O` (stereo not given), the Potency entry is “inactive”.

In the case of `C[C@@H](O[C@H]1OCCN(Cc2n[nH]c(=O)[nH]2)[C@H]1c1ccc(F)cc1)c1cc(C(F)(F)F)cc(C(F)(F)F)c1`, the Potency was 29.8 µM (active).

Regarding `CCOc1ccccc1O[C@H](c1ccccc1)[C@H]1CNCCO1`, the Potency result was “inactive”.

Consider `COc1ccccc1Oc1c(NS(=O)(=O)c2ccc(C(C)(C)C)cc2)nc(-c2ncccn2)nc1OCCO`, for which the Potency entry is “inactive”.

In the case of `CC1(C)[C@@H](OC(=O)CCC(=O)O)CC[C@]2(C)[C@H]3C(=O)C=C4[C@@H]5C[C@@](C)(C(=O)O)CC[C@]5(C)CC[C@@]4(C)[C@]3(C)CC[C@@H]12`, the Potency result was “inactive”.

As to `O=Cc1c2ccccc2c(Cl)c2ccccc12`, the Potency entry is “inactive”.

Regarding `C[C@@H](O)[C@H]1C(=O)N2C(C(=O)O)=C([C@H]3CCCO3)S[C@H]12`, the Potency result was “inactive”.

As for `CCCCCCNC(=O)n1cc(F)c(=O)[nH]c1=O`, the Potency entry is “inactive”.

For `CCOc1ccc(Cc2nccc3cc(OCC)c(OCC)cc23)cc1OCC`, the Potency entry was “inactive”.

For the compound `O=c1cc(-c2ccccc2)oc2ccc3ccccc3c12`, the Potency is 19.5 µM (active).

Turning to `CC(C)=CCC/C(C)=C/CC/C(C)=C/CCC(=O)OC/C=C(\C)CCC=C(C)C`, the Potency entry is “inactive”.

Consider `C=C1c2cccc(O)c2C(O)=C2C(=O)[C@]3(O)C(O)=C(C(N)=O)C(=O)[C@@H](N(C)C)[C@@H]3[C@@H](O)[C@H]12`, for which the Potency result was “inactive”.

Turning to `O=C1CCCCCCCCCCOCCCCO1`, the Potency result was “inactive”.

With `CC=C(Cl)Cl`, the Potency result was “inactive”.

Regarding `COc1ccc(OC(=O)N(CC(=O)O)Cc2ccc(OCCc3nc(-c4ccccc4)oc3C)cc2)cc1`, the Potency entry was “inactive”.

For the compound `CC(=O)N/N=C/c1ccc([N+](=O)[O-])o1`, the Potency entry was “inactive”.

As for `CCOC(=O)/C=C/C(=O)OCC`, the Potency entry was “inactive”.

For the compound `Cc1ccc(OC(=O)c2ccccc2O)cc1`, the Potency entry was “inactive”.

On to `Oc1c(I)cc(I)c2cccnc12`, for which the Potency entry was “inactive”.

On to `N#CCc1ccc(Cl)cc1Cl`, for which the Potency result is “inactive”.
